# Source: the supplement of paper PMC4466140
# Target: AgAbp1
# Experiment: SPOT peptide array binding signal intensity (averaged, normalized) (arbitrary units (background-subtracted, floor 0; scale differs between SH3 domains)); higher = stronger binding of the SH3 domain to the peptide
# Method in brief: (§1)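 Binding signal refers to normalized, background-subtracted spot intensity averaged over replicates, expressed in arbitrary units that differ between domains. GST-fused SH3 domains from four yeast species were incubated at 10 μg/ml overnight at 4°C on cellulose membranes of synthetic 15-mer peptides with cysteines replaced by serines. Bound protein was detected with anti-GST antibody, an HRP anti-mouse secondary and luminol, and quantified with Genespotter.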
row,Binder,SPOT peptide array binding signal intensity
1,DLPLPDLPPEPPTEL,≤ 0

# Target: AgBbc1
# Experiment: as above
# Method in brief: as §1
row,Binder,SPOT peptide array binding signal intensity
1,DLPLPDLPPEPPTEL,≤ 0

# Target: AgBem1-D1
# Experiment: as above
# Method in brief: as §1
row,Binder,SPOT peptide array binding signal intensity
1,DLPLPDLPPEPPTEL,≤ 0

# Target: AgBzz1-D1
# Experiment: as above
# Method in brief: as §1
row,Binder,SPOT peptide array binding signal intensity
1,DLPLPDLPPEPPTEL,≤ 0

# Target: AgBzz1-D2
# Experiment: as above
# Method in brief: as §1
row,Binder,SPOT peptide array binding signal intensity
1,DLPLPDLPPEPPTEL,2

# Target: AgCyk3
# Experiment: as above
# Method in brief: as §1
row,Binder,SPOT peptide array binding signal intensity
1,DLPLPDLPPEPPTEL,0.5

# Target: AgFus1
# Experiment: as above
# Method in brief: as §1
row,Binder,SPOT peptide array binding signal intensity
1,DLPLPDLPPEPPTEL,≤ 0

# Target: AgHof1
# Experiment: as above
# Method in brief: as §1
row,Binder,SPOT peptide array binding signal intensity
1,DLPLPDLPPEPPTEL,54.5

# Target: AgHse1
# Experiment: as above
# Method in brief: as §1
row,Binder,SPOT peptide array binding signal intensity
1,DLPLPDLPPEPPTEL,10.5

# Target: AgLsb1
# Experiment: as above
# Method in brief: as §1
row,Binder,SPOT peptide array binding signal intensity
1,DLPLPDLPPEPPTEL,≤ 0

# Target: AgLsb4
# Experiment: as above
# Method in brief: as §1
row,Binder,SPOT peptide array binding signal intensity
1,DLPLPDLPPEPPTEL,≤ 0

# Target: AgMyo5
# Experiment: as above
# Method in brief: as §1
row,Binder,SPOT peptide array binding signal intensity
1,DLPLPDLPPEPPTEL,207

# Target: AgNbp2
# Experiment: as above
# Method in brief: as §1
row,Binder,SPOT peptide array binding signal intensity
1,DLPLPDLPPEPPTEL,≤ 0

# Target: AgRvs167
# Experiment: as above
# Method in brief: as §1
row,Binder,SPOT peptide array binding signal intensity
1,DLPLPDLPPEPPTEL,≤ 0

# Target: AgSho1
# Experiment: as above
# Method in brief: as §1
row,Binder,SPOT peptide array binding signal intensity
1,DLPLPDLPPEPPTEL,≤ 0

# Target: AgSla1-D1-D2
# Experiment: as above
# Method in brief: as §1
row,Binder,SPOT peptide array binding signal intensity
1,DLPLPDLPPEPPTEL,2

# Target: AgSla1-D3
# Experiment: as above
# Method in brief: as §1
row,Binder,SPOT peptide array binding signal intensity
1,DLPLPDLPPEPPTEL,≤ 0

# Target: CaAbp1-D1
# Experiment: as above
# Method in brief: as §1
row,Binder,SPOT peptide array binding signal intensity
1,DLPLPDLPPEPPTEL,≤ 0

# Target: CaAbp1-D2
# Experiment: as above
# Method in brief: as §1
row,Binder,SPOT peptide array binding signal intensity
1,DLPLPDLPPEPPTEL,≤ 0

# Target: CaBbc1
# Experiment: as above
# Method in brief: as §1
row,Binder,SPOT peptide array binding signal intensity
1,DLPLPDLPPEPPTEL,≤ 0

# Target: CaBem1-D1
# Experiment: as above
# Method in brief: as §1
row,Binder,SPOT peptide array binding signal intensity
1,DLPLPDLPPEPPTEL,≤ 0

# Target: CaBzz1-D1
# Experiment: as above
# Method in brief: as §1
row,Binder,SPOT peptide array binding signal intensity
1,DLPLPDLPPEPPTEL,≤ 0

# Target: CaBzz1-D2
# Experiment: as above
# Method in brief: as §1
row,Binder,SPOT peptide array binding signal intensity
1,DLPLPDLPPEPPTEL,≤ 0

# Target: CaCyk3
# Experiment: as above
# Method in brief: as §1
row,Binder,SPOT peptide array binding signal intensity
1,DLPLPDLPPEPPTEL,≤ 0

# Target: CaFus1
# Experiment: as above
# Method in brief: as §1
row,Binder,SPOT peptide array binding signal intensity
1,DLPLPDLPPEPPTEL,≤ 0

# Target: CaHof1
# Experiment: as above
# Method in brief: as §1
row,Binder,SPOT peptide array binding signal intensity
1,DLPLPDLPPEPPTEL,2.5

# Target: CaHse1
# Experiment: as above
# Method in brief: as §1
row,Binder,SPOT peptide array binding signal intensity
1,DLPLPDLPPEPPTEL,1

# Target: CaLsb1
# Experiment: as above
# Method in brief: as §1
row,Binder,SPOT peptide array binding signal intensity
1,DLPLPDLPPEPPTEL,0.5

# Target: CaLsb4
# Experiment: as above
# Method in brief: as §1
row,Binder,SPOT peptide array binding signal intensity
1,DLPLPDLPPEPPTEL,≤ 0

# Target: CaMyo5
# Experiment: as above
# Method in brief: as §1
row,Binder,SPOT peptide array binding signal intensity
1,DLPLPDLPPEPPTEL,0.75

# Target: CaNbp2
# Experiment: as above
# Method in brief: as §1
row,Binder,SPOT peptide array binding signal intensity
1,DLPLPDLPPEPPTEL,≤ 0

# Target: CaRvs167
# Experiment: as above
# Method in brief: as §1
row,Binder,SPOT peptide array binding signal intensity
1,DLPLPDLPPEPPTEL,0.333

# Target: CaRvs167-3
# Experiment: as above
# Method in brief: as §1
row,Binder,SPOT peptide array binding signal intensity
1,DLPLPDLPPEPPTEL,2.5

# Target: CaSho1
# Experiment: as above
# Method in brief: as §1
row,Binder,SPOT peptide array binding signal intensity
1,DLPLPDLPPEPPTEL,9.5

# Target: CaSla1-D1-D2
# Experiment: as above
# Method in brief: as §1
row,Binder,SPOT peptide array binding signal intensity
1,DLPLPDLPPEPPTEL,≤ 0

# Target: CaSla1-D3
# Experiment: as above
# Method in brief: as §1
row,Binder,SPOT peptide array binding signal intensity
1,DLPLPDLPPEPPTEL,≤ 0

# Target: ScAbp1
# Experiment: as above
# Method in brief: as §1
row,Binder,SPOT peptide array binding signal intensity
1,DLPLPDLPPEPPTEL,4

# Target: ScBbc1
# Experiment: as above
# Method in brief: as §1
row,Binder,SPOT peptide array binding signal intensity
1,DLPLPDLPPEPPTEL,2.75

# Target: ScBem1-D1
# Experiment: as above
# Method in brief: as §1
row,Binder,SPOT peptide array binding signal intensity
1,DLPLPDLPPEPPTEL,≤ 0

# Target: ScBzz1-D1
# Experiment: as above
# Method in brief: as §1
row,Binder,SPOT peptide array binding signal intensity
1,DLPLPDLPPEPPTEL,2

# Target: ScBzz1-D2
# Experiment: as above
# Method in brief: as §1
row,Binder,SPOT peptide array binding signal intensity
1,DLPLPDLPPEPPTEL,2

# Target: ScCyk3
# Experiment: as above
# Method in brief: as §1
row,Binder,SPOT peptide array binding signal intensity
1,DLPLPDLPPEPPTEL,2

# Target: ScFus1
# Experiment: as above
# Method in brief: as §1
row,Binder,SPOT peptide array binding signal intensity
1,DLPLPDLPPEPPTEL,≤ 0

# Target: ScHof1
# Experiment: as above
# Method in brief: as §1
row,Binder,SPOT peptide array binding signal intensity
1,DLPLPDLPPEPPTEL,206

# Target: ScHse1
# Experiment: as above
# Method in brief: as §1
row,Binder,SPOT peptide array binding signal intensity
1,DLPLPDLPPEPPTEL,≤ 0

# Target: ScLsb1
# Experiment: as above
# Method in brief: as §1
row,Binder,SPOT peptide array binding signal intensity
1,DLPLPDLPPEPPTEL,≤ 0

# Target: ScLsb2
# Experiment: as above
# Method in brief: as §1
row,Binder,SPOT peptide array binding signal intensity
1,DLPLPDLPPEPPTEL,≤ 0

# Target: ScLsb3
# Experiment: as above
# Method in brief: as §1
row,Binder,SPOT peptide array binding signal intensity
1,DLPLPDLPPEPPTEL,≤ 0

# Target: ScLsb4
# Experiment: as above
# Method in brief: as §1
row,Binder,SPOT peptide array binding signal intensity
1,DLPLPDLPPEPPTEL,≤ 0

# Target: ScMyo3
# Experiment: as above
# Method in brief: as §1
row,Binder,SPOT peptide array binding signal intensity
1,DLPLPDLPPEPPTEL,384

# Target: ScMyo5
# Experiment: as above
# Method in brief: as §1
row,Binder,SPOT peptide array binding signal intensity
1,DLPLPDLPPEPPTEL,646

# Target: ScNbp2
# Experiment: as above
# Method in brief: as §1
row,Binder,SPOT peptide array binding signal intensity
1,DLPLPDLPPEPPTEL,≤ 0

# Target: ScPex13
# Experiment: as above
# Method in brief: as §1
row,Binder,SPOT peptide array binding signal intensity
1,DLPLPDLPPEPPTEL,≤ 0

# Target: ScRvs167
# Experiment: as above
# Method in brief: as §1
row,Binder,SPOT peptide array binding signal intensity
1,DLPLPDLPPEPPTEL,≤ 0

# Target: ScSho1
# Experiment: as above
# Method in brief: as §1
row,Binder,SPOT peptide array binding signal intensity
1,DLPLPDLPPEPPTEL,≤ 0

# Target: ScSla1-D1-D2
# Experiment: as above
# Method in brief: as §1
row,Binder,SPOT peptide array binding signal intensity
1,DLPLPDLPPEPPTEL,≤ 0

# Target: ScSla1-D3
# Experiment: as above
# Method in brief: as §1
row,Binder,SPOT peptide array binding signal intensity
1,DLPLPDLPPEPPTEL,≤ 0

# Target: SpAbp1-D1
# Experiment: as above
# Method in brief: as §1
row,Binder,SPOT peptide array binding signal intensity
1,DLPLPDLPPEPPTEL,≤ 0

# Target: SpBbc1
# Experiment: as above
# Method in brief: as §1
row,Binder,SPOT peptide array binding signal intensity
1,DLPLPDLPPEPPTEL,≤ 0

# Target: SpBzz1-D1
# Experiment: as above
# Method in brief: as §1
row,Binder,SPOT peptide array binding signal intensity
1,DLPLPDLPPEPPTEL,≤ 0

# Target: SpBzz1-D2
# Experiment: as above
# Method in brief: as §1
row,Binder,SPOT peptide array binding signal intensity
1,DLPLPDLPPEPPTEL,≤ 0

# Target: SpCyk3
# Experiment: as above
# Method in brief: as §1
row,Binder,SPOT peptide array binding signal intensity
1,DLPLPDLPPEPPTEL,≤ 0

# Target: SpHof1
# Experiment: as above
# Method in brief: as §1
row,Binder,SPOT peptide array binding signal intensity
1,DLPLPDLPPEPPTEL,≤ 0

# Target: SpHof1-2
# Experiment: as above
# Method in brief: as §1
row,Binder,SPOT peptide array binding signal intensity
1,DLPLPDLPPEPPTEL,3

# Target: SpHof1-3
# Experiment: as above
# Method in brief: as §1
row,Binder,SPOT peptide array binding signal intensity
1,DLPLPDLPPEPPTEL,0.5

# Target: SpHse1
# Experiment: as above
# Method in brief: as §1
row,Binder,SPOT peptide array binding signal intensity
1,DLPLPDLPPEPPTEL,≤ 0

# Target: SpLsb1
# Experiment: as above
# Method in brief: as §1
row,Binder,SPOT peptide array binding signal intensity
1,DLPLPDLPPEPPTEL,≤ 0

# Target: SpLsb4
# Experiment: as above
# Method in brief: as §1
row,Binder,SPOT peptide array binding signal intensity
1,DLPLPDLPPEPPTEL,≤ 0

# Target: SpMyo1
# Experiment: as above
# Method in brief: as §1
row,Binder,SPOT peptide array binding signal intensity
1,DLPLPDLPPEPPTEL,328

# Target: SpNbp2
# Experiment: as above
# Method in brief: as §1
row,Binder,SPOT peptide array binding signal intensity
1,DLPLPDLPPEPPTEL,≤ 0

# Target: SpPex13
# Experiment: as above
# Method in brief: as §1
row,Binder,SPOT peptide array binding signal intensity
1,DLPLPDLPPEPPTEL,≤ 0

# Target: SpRvs167
# Experiment: as above
# Method in brief: as §1
row,Binder,SPOT peptide array binding signal intensity
1,DLPLPDLPPEPPTEL,≤ 0

# Target: SpSla1-D1-D2
# Experiment: as above
# Method in brief: as §1
row,Binder,SPOT peptide array binding signal intensity
1,DLPLPDLPPEPPTEL,≤ 0

# Target: SpSla1-D3
# Experiment: as above
# Method in brief: as §1
row,Binder,SPOT peptide array binding signal intensity
1,DLPLPDLPPEPPTEL,≤ 0
